High-throughput results (PubChem BioAssay)
Rows were chosen to be rich in hits. Some 2.6% of all compounds tested hit in one or more screens of this group.
Cruzain inh Det = qHTS Assay for Promiscuous and Specific Inhibitors of Cruzain (with detergent); AID 1478, 2009; purified cruzain, Z-FR-AMC fluorescence, 0.01% Triton; actives 0.43% (n = 200,000); Potency, µM, inactives show max response, negative = inhibition, usual class: inhibitors;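 further: plate controls were neutral wells for no effect and buffer without enzyme for full effect; nearly all actives have a fitted effect of over 40% in size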
Target sequence (P25779 123-467 limits assumed): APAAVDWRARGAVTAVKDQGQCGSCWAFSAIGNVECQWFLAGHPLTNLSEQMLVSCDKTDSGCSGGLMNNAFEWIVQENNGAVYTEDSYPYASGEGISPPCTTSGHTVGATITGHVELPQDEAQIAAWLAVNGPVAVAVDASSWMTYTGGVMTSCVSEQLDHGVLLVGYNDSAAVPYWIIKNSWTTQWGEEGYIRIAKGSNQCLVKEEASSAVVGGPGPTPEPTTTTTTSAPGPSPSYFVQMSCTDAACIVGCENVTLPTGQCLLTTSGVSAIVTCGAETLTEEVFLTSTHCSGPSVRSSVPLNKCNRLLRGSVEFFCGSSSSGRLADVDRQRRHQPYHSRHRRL
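Enzyme 1.5 nM, Z-FR-AMC 2 uM, NaOAc 100 mM pH 5.5, DTT 5 mM, Triton X-100 0.01%; 15 min RT compound preincubation; kinetic ex360/em450, 60 s delta.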
Cruzain inh noDet = qHTS Assay for Promiscuous and Specific Inhibitors of Cruzain (without detergent). Cruzipain (Trypanosoma cruzi), P25779. purified cruzain, Z-FR-AMC fluorescence, no detergent. Potency, µM, for inactives: max response, negative = inhibition, actives largely listed as inhibitors. actives 2.3% (n = 200,000);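 further: plate controls were enzyme without inhibitor for no effect and buffer without enzyme for full effect; nearly all actives have a fitted effect of over 40% in size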
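Detergent-free condition (0.00005% Triton X-100) in acetate buffer pH 5.5 with DTT. 1.5 nM enzyme and compound were pre-mixed 15 min, then 2 uM Z-FR-AMC substrate added; reaction progress from fluorescence change between first and third reads (60 s).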
* hit, by the source's call; ? = inconclusive. The call rests on the fitted dose curve; in most records, active means well fitted curve in the direction sought with a large enough effect; inconclusive means small, poorly fitted or top-dose-only effect, or another doubt; inactive means no such curve, though single readings can be large; an effect the other way counts as inactive or inconclusive. Potency means the concentration at half of the fitted maximal effect.

SMILES	Cruzain inh Det	Cruzain inh noDet
O=C(CNC(=O)c1ccccc1)NCCc1nc2ccccc2[nH]1	-6.0%	-16.7%
CC(C)CC(C(=O)Nn1cnnc1)N1C(=O)c2ccccc2C1=O (stereo not drawn)	-0.4%	-1.9%
Cc1c(Cc2ccccc2)sc(/N=C/c2c(O)ccc3ccccc23)c1C(N)=O	-8.2%	-19.4%
COc1ccc(OCC(=O)Nc2ccc(-c3nc4cc(C)c(C)cc4o3)cc2)cc1	0.7%	1.4%
Cc1cc(C)cc(-n2c(SCC(=O)NCc3ccc(F)cc3)nc3c([nH]c4ccccc43)c2=O)c1	-0.9%	5.3%
Cc1ccc(NC(=O)C(=O)NCC(c2ccc3c(c2)OCO3)N2CCOCC2)cc1C (stereo not drawn)	1.9%	4.2%
CC(C)c1ccc(CN(Cc2ccco2)c2cnc(S(C)(=O)=O)nc2C(=O)Nc2ccc(F)cc2)cc1	-2.5%	15.8µM*
COc1ccc(N2CCN(Cc3nnc(-c4cccc(Br)c4)o3)CC2)cc1	-0.5%	3.8%
Cc1ccc2c(CC(=O)N3CCc4ccccc43)coc2c1	-9.8%	0.1%
CCOC(=O)c1cnc2cc(-c3ccc(Cl)cc3)nn2c1-c1ccccc1	-1.6%	7.1%
CCc1ccccc1N(C)C(=O)Cn1cnc2sc(C)c(S(=O)(=O)N3CCN(c4ncccn4)CC3)c2c1=O	-0.6%	-1.6%
O=C(CN1C(=O)COc2ccc(S(=O)(=O)Nc3ccccc3)cc21)NCc1ccccc1Cl	-5.5%	-12.9%
Cc1ccc2oc(=O)c(S(=O)(=O)c3ccc(C(C)(C)C)cc3)cc2c1	1.2%	13.5%
COc1cccc(C(=O)Nc2ccc3nc(SCC(=O)N4CCc5ccccc54)sc3c2)c1	-2.9%	12.6µM*
O=C(Nc1cccc(Cl)c1)c1ccc2c(c1)CCN2S(=O)(=O)c1ccccc1	-1.3%	?
O=C(CSc1ncnc2scc(-c3ccc(F)cc3)c12)c1ccc2c(c1)OCCO2	-6.0%	?
COc1ccc(N2C(=O)/C(=C/c3ccc([N+](=O)[O-])cc3)C=C2c2ccccc2)cc1	-4.0%	15.8µM*
Cc1ccc(C)c(N2CCN(C(=O)c3ccc4nc(-c5ccco5)c(-c5ccco5)nc4c3)CC2)c1	-2.8%	0.1%
Cc1c(/C=C(\C#N)C(=O)Nc2cccc(Cl)c2)c2ccccc2n1Cc1ccccc1Cl	-0.9%	1.58µM*
COc1ccc(-n2ncc3c(NC(C)(C)CO)ncnc32)cc1	0.0%	-1.9%
Cc1ccc(S(=O)(=O)Oc2ccccc2/C=N/NC(=O)c2nn(C)cc2[N+](=O)[O-])cc1	-6.3%	5.5%
COc1ccccc1/C=C/C(=O)NC(=S)Nc1ccc(S(=O)(=O)N(C)c2ccccc2)cc1	2.3%	3.98µM*
Cc1cc(C)cc(-n2c(SCC(=O)Nc3ccc4c(c3)OCO4)nc3c([nH]c4ccccc43)c2=O)c1	-1.8%	6.31µM*
CN1CCN(C(=O)CSc2nc(-c3ccncc3)ccc2C#N)CC1	-4.6%	2.0%
CC(C)N(C(=O)Cn1cc(S(=O)(=O)Cc2ccc(Br)cc2)c2ccccc21)C(C)C	0.2%	-7.4%
SMILES	Cruzain inh Det	Cruzain inh noDet
Cc1ccc(-c2csc(NC(=O)CSc3nnc4c(n3)[nH]c3ccccc34)n2)cc1	-10.4%	15.8µM*
Cc1nnc(SCC(=O)N2CC(=O)Nc3ccccc32)n1C	0.6%	-11.9%
COc1ccccc1Cn1c(=O)c2ccccc2n2c(Sc3ncnc4sccc34)nnc12	-1.1%	15.8µM*
COc1ccc(C2CC(=O)Nc3c2c(C)nn3-c2nncc(-c3ccc(C)cc3)n2)c(OC)c1OC (stereo not drawn)	8.6%	-14.0%
CCc1ccccc1Nc1nc2cc(Cl)c(Cl)cc2nc1-n1nc(C)cc1C	-0.7%	5.0%
Cc1ccc(NC(=O)c2nc(S(C)(=O)=O)ncc2N(Cc2cccc(F)c2)Cc2ccco2)cc1C	-3.1%	?
COc1ccc2oc(=O)c(/C(C)=N/Nc3nc(-c4cc(C)ccc4C)cs3)cc2c1	-21.1%	12.6µM*
CCOc1ccc(Cn2c(CNS(=O)(=O)c3cccs3)nc3cccnc32)cc1	-1.9%	14.1%
COc1cc(/C=N/NC(N)=S)ccc1OCC(=O)Nc1ccc(C)cc1	2.51µM*	?
O=C(c1ccccc1)c1nn(-c2ccc(Cl)cc2)cc1C(=O)c1cc2ccccc2oc1=O	-4.6%	25.1µM*
COC(=O)c1c(N)n(-c2ccc(OC)c(Cl)c2)c2nc3ccccc3nc12	0.0%	-3.1%
CC(=O)N1c2ccc(S(=O)(=O)NCc3ccc(Cl)cc3)cc2CC1C (stereo not drawn)	-4.0%	5.5%
COc1ccc(CNC(=O)C2CCN(c3nc4ccc(C)cc4[nH]3)CC2)cc1	-2.7%	-13.0%
COC(=O)c1ccc(COC(=O)c2ccc(CS(=O)(=O)c3ccc(C)cc3)cc2)cc1	-1.8%	25.1µM*
O=C(c1cc2cc3ccc(Cl)cc3nc2o1)N1CCN(c2cccc(Cl)c2)CC1	0.1%	-0.9%
CC(/C=N/Nc1nnc2c(n1)[nH]c1ccccc12)=C\c1ccco1	-1.8%	10µM*
CCOc1cc(/C=N/NC(N)=S)cc(Br)c1OCc1ccccc1C	3.16µM*	1µM*
Cc1ccc(-c2nn(-c3ccc(F)cc3F)c3c2cnc2c(F)cccc23)cc1	0.6%	-8.7%
CCc1ccc(CN(Cc2ccco2)C(=O)COc2ccc(Cl)cc2C)cc1	-4.9%	?
